This note sets out measurements from PubChem BioAssay (EPA / NIEHS).

Some compounds were tested as several samples or in several runs, with calls that do not always agree. Active and inactive are the calls of the source. The calls were made as follows: active = hit-call score of the fitted dose curve at least 0.9, where 1 is the maximum; inactive = score below 0.9.

Experiment [1] can be described thus: ATG_CRE_CIS: Attagene CIS-FACTORIAL HepG2 Assay for human cAMP Responsive Element (CRE) binding protein 3 (AID 2282926). The note with it: HepG2 CRE cis-reporter, Attagene multiplexed mRNA; actives raise or lower the signal. An outline of the steps:
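Multiplexed transcription-unit reporters transfected into HepG2; 24 h dosing; RT-PCR/capillary electrophoresis fluorescence read-out; bidirectional fit vs DMSO.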

The target in experiment [2] is CCAAT/enhancer-binding protein beta (Homo sapiens) (UniProt P17676). The experiment in a line: ATG_C_EBP_CIS: Attagene CIS-FACTORIAL HepG2 Assay for human CCAAT/Enhancer Binding Protein (C/EBP) beta (AID 2282927). The settings on record: HepG2 Attagene cis-factorial transcription factor reporter; actives raise or lower the signal. A digest of the protocol: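 Transiently transfected HepG2 (MRTU library, endogenous TF-driven promoters); 24 h dosing; total RNA → oligo(dT) RT → PCR → 6-FAM primer extension → HpaI digest → CE; fit bidirectionally vs DMSO.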

Experiment [3] is described as follows: ATG_CMV_CIS: Attagene CIS-FACTORIAL HepG2 Assay for human CMV (Internal Marker) (AID 2282928).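 Also: endpoint acts as a background internal control marker rather than a target.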 The note with it: HepG2 CMV promoter reporter, transcription factor profiling; actives raise or lower the signal. An outline of the steps:
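Cell system: HepG2, transiently transfected multiple reporter units under cis promoters. Exposure: 24 h. Detection: RT-PCR, FAM labeling, HpaI digestion, capillary electrophoresis. Analysis: bidirectional, DMSO baseline.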

Experiment [4] can be described thus: ATG_DR4_LXR_CIS: Attagene CIS-FACTORIAL HepG2 Assay for human Liver X Receptor (LXR), DR4 submotif (AID 2282929). The settings on record: HepG2 Attagene DR4 cis-reporter, mRNA transcription; actives raise or lower the signal. An outline of the steps:
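Endogenous factor activity at a DR4 cis-element is read as reporter mRNA in transiently transfected HepG2 cells. Exposure lasts 24 h; transcripts are amplified, fluorescently labelled and sized by capillary electrophoresis, with DMSO as baseline.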

In experiment [5] the target is Aryl hydrocarbon receptor (Homo sapiens) (UniProt P35869). The experiment is described as follows: ATG_Ahr_CIS: Attagene CIS-FACTORIAL HepG2 Assay for human Aryl Hydrocarbon Receptor (Ahr) (AID 2282930). The note with it: HepG2 AhR cis-factorial reporter transcription; actives raise or lower the signal. A digest of the protocol: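 Read-out: reporter mRNA quantified by RT-PCR with fluorescent primer extension and capillary electrophoresis. Human HepG2 liver cells carried transfected cis-promoter reporter units and were exposed to chemical for 24 h; gain or loss fitted relative to DMSO.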

Experiment [6] is described as follows: ATG_AP_1_CIS: Attagene CIS-FACTORIAL HepG2 Assay for human Activator Protein 1 (AP-1) (AID 2282931). The settings on record: HepG2 Attagene cis-factorial AP-1 reporter mRNA; actives raise or lower the signal. A digest of the protocol: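 Fluorescence of labelled PCR fragments separated by capillary electrophoresis gives reporter mRNA levels. HepG2 with transfected cis-regulated reporter units, 24 h exposure; DMSO serves as baseline for bidirectional curve fits.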

A short description of experiment [7]: ATG_AP_2_CIS: Attagene CIS-FACTORIAL HepG2 Assay for human Activator Protein 2 (AP-2) (AID 2282932). The settings on record: HepG2 AP-2 cis-reporter, Attagene transcription factor profiling; actives raise or lower the signal. An outline of the steps: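 Multiplexed mRNA reporter assay in HepG2: cis-regulated units report endogenous factor activity after 24 h treatment. Fluorescence from capillary electrophoresis of RT-PCR products gives the signal, with DMSO as baseline.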

Experiment [8] is described as follows: ATG_BRE_CIS: Attagene CIS-FACTORIAL HepG2 Assay for human Bone Morphogenetic Protein (BMP) Response Element (BRE) (AID 2282933). The settings on record: HepG2 BMP response element reporter, Attagene transcription factor profiling; actives raise or lower the signal. A digest of the protocol: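 Endogenous transcription factor activity read in transiently transfected HepG2 cells after 24 h chemical exposure. Bidirectional curve fitting against DMSO; readout is reporter transcript level by RT-PCR with capillary electrophoresis of labelled products.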

The target in experiment [9] is Retinoic acid receptor alpha (Homo sapiens) (UniProt P10276). The experiment is described as follows: ATG_DR5_RAR_CIS: Attagene CIS-FACTORIAL HepG2 Assay for human Retinoic Acid Receptor Alpha (RARE), DR5 submotif (AID 2282934). The note with it: HepG2 Attagene cis-factorial RARE DR5 reporter, mRNA; actives raise or lower the signal. A digest of the protocol: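 Read-out: DR5-driven reporter transcript measured by RT-PCR, 6-FAM primer extension, HpaI digest and capillary electrophoresis. Human HepG2 liver cells carry transiently transfected cis-element reporter constructs; dosing lasts 24 h. Gain or loss of signal fitted against DMSO baseline.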

Experiment [10] concerns the target Transcription factor E2F1 (Homo sapiens) (UniProt Q01094). The experiment is described as follows: ATG_E2F_CIS: Attagene CIS-FACTORIAL HepG2 Assay for human E2F Transcription Factor 1 (AID 2282935). The note with it: HepG2 Attagene cis-reporter, E2F reporter RNA transcripts; actives raise or lower the signal. An outline of the steps:
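Measures reporter transcript levels via RT-PCR with capillary electrophoresis detection in HepG2 cells harboring cis-regulated reporter units; 24 h post-dose; bidirectional curve fitting with DMSO as baseline.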

A short description of experiment [11]: ATG_E_Box_CIS: Attagene CIS-FACTORIAL HepG2 Assay for human Enhancer Box (E-box) (AID 2282936). The settings on record: HepG2 E-box cis-reporter transcription, actives raise or lower the signal. A digest of the protocol:
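First, HepG2 cells receive multiple cis-regulated reporter constructs by transient transfection. Next, chemicals are applied for 24 h. Finally, reporter mRNA is quantified via RT-PCR and capillary electrophoresis, with DMSO as baseline.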

Experiment [12] in a line: ATG_M_61_CIS: Attagene CIS-FACTORIAL HepG2 Assay for M61 Transcription Factor (Internal Marker) (AID 2282937). The note with it: HepG2 Attagene CIS-FACTORIAL M61 internal marker reporter; actives raise or lower the signal. A digest of the protocol:
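This endpoint serves as an internal background control within a multiplexed HepG2 cis-reporter panel. Cells are exposed for 24 h; reporter mRNA is amplified, fluorescently labelled and sized by capillary electrophoresis, with DMSO as negative control.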

The nature of experiment [13]: ATG_EGR_CIS: Attagene CIS-FACTORIAL HepG2 Assay for human Early Growth Response 1 (EGR1) (AID 2282938). The note with it: HepG2 Attagene CIS-FACTORIAL EGR reporter mRNA; actives raise or lower the signal. An outline of the steps: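 HepG2, transient MRTU transfection (cis promoters), 24 h compound. RNA → RT (oligo-dT) → PCR → 6-FAM labelling → HpaI cut → CE fluorescence. Bidirectional fit, DMSO baseline.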

The nature of experiment [14]: ATG_M_19_CIS: Attagene CIS-FACTORIAL HepG2 Assay for M19 Transcription Factor (Internal Marker) (AID 2282939). The settings on record: HepG2 Attagene CIS-FACTORIAL M19 internal marker reporter; actives raise or lower the signal. A digest of the protocol:
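Internal marker readout, fitted in both directions against DMSO, from HepG2 cells carrying transfected cis-element reporter constructs; RT-PCR and capillary electrophoresis of reporter mRNA after 24 h exposure.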

Experiment [15] in a line: ATG_ERE_CIS: Attagene CIS-FACTORIAL HepG2 Assay for Estrogen Response Element (ERE) (AID 2282940). The settings on record: HepG2 ERE cis-reporter, Attagene RNA transcript; actives raise or lower the signal. A digest of the protocol:
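After 24 h compound treatment, RNA from transfected HepG2 cells was reverse-transcribed, reporter cDNA PCR-amplified, FAM-labelled, HpaI-cut and resolved by capillary electrophoresis. ERE-driven cis reporter transcripts reflect endogenous factors; gain or loss scored against DMSO.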

Experiment [16] is described as follows: ATG_Ets_CIS: Attagene CIS-FACTORIAL HepG2 Assay for human Erythroblast Transformation Specific (ETS) (AID 2282941). The note with it: HepG2 ETS cis-reporter transcription, actives raise or lower the signal. An outline of the steps:
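After transient cis-reporter transfection, HepG2 cells receive test chemical for 24 h. Reporter mRNA levels, measured by RT-PCR and capillary electrophoresis fluorescence, are analysed bidirectionally relative to the DMSO baseline.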

Experiment [17] has as its target Hepatocyte nuclear factor 3-beta (Homo sapiens) (UniProt Q9Y261). The experiment is described as follows: ATG_FoxA2_CIS: Attagene CIS-FACTORIAL HepG2 Assay for human Forkhead box A2 (FOXA2) (AID 2282942). The settings on record: HepG2 cis-reporter transcription factor activity, 24 h; actives raise or lower the signal. A digest of the protocol:
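Cells: HepG2, transient multiplex reporter transfection. Exposure 24 h. Detection: reporter-specific RT-PCR, fluorescent labelling, restriction digest, capillary electrophoresis. Analysis: bidirectional curve fit, DMSO as negative control.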

The nature of experiment [18]: ATG_FoxO_CIS: Attagene CIS-FACTORIAL HepG2 Assay for human Forkhead box O (FoxO) (AID 2282943). The settings on record: HepG2 Attagene cis-reporter, FoxO element, mRNA; actives raise or lower the signal. An outline of the steps: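 Read-out: fluorescence of 6-FAM-labelled reporter cDNA fragments resolved by capillary electrophoresis. Transiently transfected HepG2 cells were dosed for 24 h; activity fitted in both directions relative to DMSO controls.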

Experiment [19] can be described thus: ATG_GATA_CIS: Attagene CIS-FACTORIAL HepG2 Assay for human GATA Binding Protein (AID 2282944). The settings on record: HepG2 GATA cis-element reporter, Attagene multiplex mRNA; actives raise or lower the signal. An outline of the steps:
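Reporter transcripts from a GATA cis-regulated unit, among multiplexed reporters in transfected HepG2 cells, were measured by RT-PCR with capillary electrophoresis after 24 h dosing. Induction or loss scored relative to DMSO.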

Experiment [20] in a line: ATG_GLI_CIS: Attagene CIS-FACTORIAL HepG2 Assay for human Zinc Finger Protein GLI1 (AID 2282945). The note with it: HepG2, Attagene cis-factorial reporter mRNA, GLI element; actives raise or lower the signal. A digest of the protocol:
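Transiently transfected HepG2 cells report endogenous transcription factor activity via cis-element-driven reporter units. After 24 h compound exposure, reporter mRNA was measured by RT-PCR with capillary electrophoresis; bidirectional fitting against DMSO baseline.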

Chain of Hepatocyte nuclear factor 3-beta (Homo sapiens) (Q9Y261 whole entry, looked up): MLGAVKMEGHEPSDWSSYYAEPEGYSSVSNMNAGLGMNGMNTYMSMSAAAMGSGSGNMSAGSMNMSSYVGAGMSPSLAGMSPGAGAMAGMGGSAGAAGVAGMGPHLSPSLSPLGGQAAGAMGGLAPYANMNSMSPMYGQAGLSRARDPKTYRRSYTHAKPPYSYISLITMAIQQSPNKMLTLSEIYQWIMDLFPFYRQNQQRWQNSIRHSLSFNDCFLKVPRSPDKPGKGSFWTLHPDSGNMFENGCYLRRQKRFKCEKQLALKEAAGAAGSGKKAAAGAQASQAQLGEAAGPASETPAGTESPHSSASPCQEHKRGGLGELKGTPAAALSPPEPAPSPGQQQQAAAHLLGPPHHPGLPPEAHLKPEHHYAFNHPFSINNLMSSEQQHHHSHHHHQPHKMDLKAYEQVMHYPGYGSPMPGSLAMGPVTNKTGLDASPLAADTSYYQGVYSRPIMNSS
Chain of Transcription factor E2F1 (Homo sapiens) (Q01094 whole entry, looked up): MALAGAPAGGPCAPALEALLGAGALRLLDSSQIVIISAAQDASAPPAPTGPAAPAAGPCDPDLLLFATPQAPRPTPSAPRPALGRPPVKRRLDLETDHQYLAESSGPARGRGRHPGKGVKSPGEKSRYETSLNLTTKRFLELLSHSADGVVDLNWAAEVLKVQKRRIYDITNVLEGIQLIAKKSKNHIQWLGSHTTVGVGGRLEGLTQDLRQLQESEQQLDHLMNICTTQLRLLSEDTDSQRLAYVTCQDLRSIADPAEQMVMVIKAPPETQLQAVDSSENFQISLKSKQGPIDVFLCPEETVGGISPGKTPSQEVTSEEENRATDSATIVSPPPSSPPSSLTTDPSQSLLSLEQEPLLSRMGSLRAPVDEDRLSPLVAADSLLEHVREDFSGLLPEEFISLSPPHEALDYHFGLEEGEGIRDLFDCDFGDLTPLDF
Chain of Aryl hydrocarbon receptor (Homo sapiens) (P35869 whole entry, looked up): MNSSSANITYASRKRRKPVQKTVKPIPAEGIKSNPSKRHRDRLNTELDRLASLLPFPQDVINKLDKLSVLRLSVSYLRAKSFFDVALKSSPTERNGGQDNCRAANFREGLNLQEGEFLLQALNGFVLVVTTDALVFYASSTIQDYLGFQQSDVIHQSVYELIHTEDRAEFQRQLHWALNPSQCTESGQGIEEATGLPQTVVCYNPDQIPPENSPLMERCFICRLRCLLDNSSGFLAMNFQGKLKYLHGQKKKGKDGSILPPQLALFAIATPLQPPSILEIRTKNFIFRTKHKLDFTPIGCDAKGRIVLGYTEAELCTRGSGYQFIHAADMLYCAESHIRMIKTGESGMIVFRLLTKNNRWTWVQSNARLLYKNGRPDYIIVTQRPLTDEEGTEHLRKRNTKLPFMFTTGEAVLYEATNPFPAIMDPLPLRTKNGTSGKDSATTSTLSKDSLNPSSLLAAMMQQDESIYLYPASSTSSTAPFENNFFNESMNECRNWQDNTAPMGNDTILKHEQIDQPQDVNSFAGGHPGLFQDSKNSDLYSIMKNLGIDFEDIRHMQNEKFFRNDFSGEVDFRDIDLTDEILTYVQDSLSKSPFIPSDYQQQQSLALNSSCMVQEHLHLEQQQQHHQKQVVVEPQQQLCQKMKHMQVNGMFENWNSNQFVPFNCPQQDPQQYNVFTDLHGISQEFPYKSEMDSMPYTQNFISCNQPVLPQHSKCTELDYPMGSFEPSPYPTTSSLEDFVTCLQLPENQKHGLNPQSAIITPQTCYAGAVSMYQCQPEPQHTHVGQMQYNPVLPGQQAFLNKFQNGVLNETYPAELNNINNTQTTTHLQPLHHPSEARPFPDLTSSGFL
Chain of Retinoic acid receptor alpha (Homo sapiens) (P10276 whole entry, looked up): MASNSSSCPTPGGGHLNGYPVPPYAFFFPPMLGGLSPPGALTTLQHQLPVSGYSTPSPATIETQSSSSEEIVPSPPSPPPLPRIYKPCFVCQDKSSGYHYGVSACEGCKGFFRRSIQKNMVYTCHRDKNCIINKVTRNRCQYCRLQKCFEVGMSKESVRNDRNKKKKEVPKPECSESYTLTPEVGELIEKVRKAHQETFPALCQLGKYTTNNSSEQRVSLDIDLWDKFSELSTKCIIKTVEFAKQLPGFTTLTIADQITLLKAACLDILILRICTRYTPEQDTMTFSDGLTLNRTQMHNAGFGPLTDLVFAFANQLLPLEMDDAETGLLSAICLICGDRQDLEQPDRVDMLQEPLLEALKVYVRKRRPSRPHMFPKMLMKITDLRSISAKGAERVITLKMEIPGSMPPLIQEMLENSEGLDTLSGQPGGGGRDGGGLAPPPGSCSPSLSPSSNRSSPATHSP
Chain of CCAAT/enhancer-binding protein beta (Homo sapiens) (P17676 whole entry, looked up): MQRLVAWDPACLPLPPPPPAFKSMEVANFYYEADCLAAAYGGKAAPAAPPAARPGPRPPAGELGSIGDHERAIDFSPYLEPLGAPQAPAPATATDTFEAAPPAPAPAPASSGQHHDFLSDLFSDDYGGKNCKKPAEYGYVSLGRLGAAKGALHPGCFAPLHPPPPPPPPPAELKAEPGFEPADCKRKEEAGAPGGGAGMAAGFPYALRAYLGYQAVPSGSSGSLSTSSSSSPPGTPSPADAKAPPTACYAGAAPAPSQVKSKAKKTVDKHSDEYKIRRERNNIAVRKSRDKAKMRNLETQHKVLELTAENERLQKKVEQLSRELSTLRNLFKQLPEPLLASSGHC

With `FC(F)(F)c1ccc(Cl)cc1`, the result in experiment [1], in [2], in experiment [3], in [4], in experiment [5] and in [6] was inactive. Also, the result in experiment [7], in experiment [8], in experiment [9], in experiment [10], in [11] and in experiment [12] was inactive. Further, the molecule was called inactive in experiment [13], in experiment [14], in experiment [15], in [16], in experiment [17] and in experiment [18]. Further, the molecule was classed as inactive in [19] and in experiment [20].
For the molecule `O=[N+]([O-])c1cc(Cl)ccc1Cl`, the result in experiment [1], in experiment [2], in experiment [3], in experiment [4], in [5] and in experiment [6] was inactive. For the same molecule, the molecule was classed as inactive in experiment [7], in experiment [8], in experiment [9], in experiment [10], in experiment [11] and in experiment [12]. Also, the molecule was classed as inactive in experiment [13], in experiment [14], in [15], in experiment [16], in experiment [17] and in experiment [18]. The call in [19] and in [20] was inactive.
Regarding `O=C(O)C(F)(F)OC(F)(F)C(F)(F)OC(F)(F)F`, the molecule was classed as inactive in [1], in experiment [2], in experiment [3], in experiment [4], in experiment [5] and in [6]. Moreover, the result in [7], in [8], in [9], in [10], in [11] and in experiment [12] was inactive. For the same molecule, the molecule was called inactive in [13], in experiment [14], in experiment [15], in [16], in experiment [17] and in experiment [18]. Besides, the outcome in [19] and in experiment [20] was inactive.
As a reminder, the AC50 is the concentration at which the activity in the assay is half-maximal. In the case of `OCC(F)(F)OC(F)(F)C(F)(F)OC(F)(F)C(F)(F)OC(F)(F)F`, the outcome in [1], in experiment [2], in experiment [3], in experiment [4], in experiment [5] and in experiment [6] was inactive. Besides, the outcome in [7], in experiment [9], in experiment [10], in experiment [11], in experiment [13] and in experiment [14] was inactive. Besides, the result in experiment [15], in experiment [16], in experiment [17], in experiment [18], in experiment [19] and in experiment [20] was inactive. The AC50 is 80.8 µM (active) in experiment [4] and 5.62 µM (active) in [15].
